Several values for one entry are separate records, joined by “and”; a condition that tells them apart may be missing. Equal entries are not always repeated. More than one record can exist for a structure, and the calls need not agree. Activity calls are given as the source filed them. Rule for the calls: active = hit-call score of the fitted dose curve at least 0.9, where 1 is the maximum; inactive = score below 0.9.
Assays:
[1] = read-out: Macrophage colony-stimulating factor (MCSF), CSF1 (gene 1435); assay: BSK_hDFCGF_MCSF: BioMAP Diversity Plus: hDFCGF Assay for Macrophage colony-stimulating factor (MCSF) Biomarker Activity (AID 2283060); settings: primary human foreskin fibroblasts; actives raise or lower the signal
Method in brief: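 ELISA read-out of M-CSF in human dermal foreskin fibroblast cultures, 24 h after chemical dosing; gain or loss of signal fitted bidirectionally relative to DMSO baseline.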

[2] = BSK_hDFCGF_SRB: Viability Assessment in the BioMAP Diversity Plus: hDFCGF Assay (AID 2283061); settings: primary human foreskin fibroblasts;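 note: cells exposed to compound for 24 h before the read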
Method in brief: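 Primary human foreskin fibroblasts; 24 h post-dose; fixed 10% TCA, stained 0.1% SRB, A560 read; total protein as overt cytotoxicity measure; curves fit bidirectionally vs DMSO control.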

[3] = read-out: TIMP metallopeptidase inhibitor 1 (TIMP1), TIMP1 (gene 7076); assay: BSK_hDFCGF_TIMP1: BioMAP Diversity Plus: hDFCGF Assay for TIMP metallopeptidase inhibitor 1 (TIMP1) Biomarker Activity (AID 2283062); settings: primary human foreskin fibroblasts; actives raise or lower the signal
Method in brief: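 ELISA readout of TIMP-1 from human dermal foreskin fibroblast cultures 24 h post-dosing. Curves were fitted in both directions against DMSO baseline, with SRB total-protein staining in parallel cultures as a cytotoxicity check.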

[4] = read-out: Monokine induced gamma interferon (MIG), CXCL9 (gene 4283); assay: BSK_hDFCGF_MIG: BioMAP Diversity Plus: hDFCGF Assay for Monokine induced gamma interferon (MIG) Biomarker Activity (AID 2283063); settings: primary human foreskin fibroblasts; actives raise or lower the signal
Method in brief: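 Fibroblasts (human foreskin, primary) dosed, 24 h, MIG by ELISA; fit bidirectional vs DMSO.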

[5] = read-out: Matrix Metallopeptidase 1 (MMP1), MMP1 (gene 4312); assay: BSK_hDFCGF_MMP1: BioMAP Diversity Plus: hDFCGF Assay for Matrix Metallopeptidase 1 (MMP1) Biomarker Activity (AID 2283064); settings: primary human foreskin fibroblasts; actives raise or lower the signal
Method in brief: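 MMP1 levels quantified by ELISA 24 h after dosing human dermal fibroblast cultures, with parallel SRB total-protein staining for overt cytotoxicity. Data fitted in both directions against DMSO baseline.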

[6] = read-out: Plasminogen activator inhibitor-1 (PAI1), SERPINE1 (gene 5054); assay: BSK_hDFCGF_PAI1: BioMAP Diversity Plus: hDFCGF Assay for Plasminogen activator inhibitor-1 (PAI1) Biomarker Activity (AID 2283066); settings: primary human foreskin fibroblasts; actives raise or lower the signal
Method in brief: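 ELISA readout of PAI-1 from primary human skin fibroblast cultures, 24 h after compound addition. Gain or loss of signal was fitted bidirectionally against DMSO baseline.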

[7] = read-out: Intercellular Adhesion Molecule 1 (ICAM1), ICAM1 (gene 3383); assay: BSK_KF3CT_ICAM1: BioMAP Diversity Plus: KF3CT Assay for Intercellular Adhesion Molecule 1 (ICAM1) Biomarker Activity (AID 2283067); settings: primary human keratinocytes with fibroblasts; actives raise or lower the signal
Method in brief: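 ELISA readout of ICAM-1; KF3CT human skin co-culture (keratinocytes + foreskin fibroblasts), 24 h post-dose; gain/loss fit vs DMSO baseline.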

[8] = read-out: Interferon-gamma inducible Protein 10 (IP10), CXCL10 (gene 3627); assay: BSK_KF3CT_IP10: BioMAP Diversity Plus: KF3CT Assay for Interferon-gamma inducible Protein 10 (IP10) Biomarker Activity (AID 2283068); settings: primary human keratinocytes with fibroblasts; actives raise or lower the signal
Method in brief: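 Signal is secreted/surface IP-10 by ELISA in a human primary skin co-culture of keratinocytes and foreskin fibroblasts, taken 24 h post-dosing; DMSO served as negative control.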

[9] = BSK_KF3CT_SRB: Viability Assessment in the BioMAP Diversity Plus: KF3CT Assay (AID 2283069); settings: primary human keratinocytes with fibroblasts;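 note: total protein by sulforhodamine B staining as a cytotoxicity measure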
Method in brief: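 Cytotoxicity was gauged by SRB staining (0.1% SRB, 10% TCA fixation, 560 nm) of parallel cultures at 24 h. The cells were primary human skin keratinocytes co-cultured with fibroblasts, and activity was fitted in both directions against DMSO.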

[10] = read-out: Interleukin-1 alpha (IL1a), IL1A (gene 3552); assay: BSK_KF3CT_IL1a: BioMAP Diversity Plus: KF3CT Assay for Interleukin-1 alpha (IL1a) Biomarker Activity (AID 2283070); settings: primary human keratinocytes with fibroblasts; actives raise or lower the signal
Method in brief: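 IL-1a was detected by ELISA 24 h after chemical treatment of a co-culture of human skin keratinocytes and foreskin fibroblasts. Gain or loss of signal was fitted against the DMSO baseline.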

[11] = read-out: TIMP metallopeptidase inhibitor 2 (TIMP2), TIMP2 (gene 7077); assay: BSK_KF3CT_TIMP2: BioMAP Diversity Plus: KF3CT Assay for TIMP metallopeptidase inhibitor 2 (TIMP2) Biomarker Activity (AID 2283071); settings: primary human keratinocytes with fibroblasts; actives raise or lower the signal
Method in brief: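 ELISA readout of TIMP-2 in keratinocyte plus foreskin fibroblast co-cultures (human skin primary cells), 24 h post-dose. Gain or loss of signal fitted relative to DMSO.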

[12] = read-out: C-C motif chemokine 2 (Homo sapiens) (UniProt P13500); assay: BSK_KF3CT_MCP1: BioMAP Diversity Plus: KF3CT Assay for Monocyte Chemoattractant Protein 1 (MCP1/CCL2) Biomarker Activity (AID 2283073); settings: primary human keratinocytes with fibroblasts; actives raise or lower the signal
Method in brief: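 KF3CT skin co-culture (keratinocytes/foreskin fibroblasts), 24 h post-dose; MCP-1 by ELISA; gain/loss of signal fit bidirectionally vs DMSO baseline.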

[13] = read-out: Matrix Metallopeptidase 9 (MMP9), MMP9 (gene 4318); assay: BSK_KF3CT_MMP9: BioMAP Diversity Plus: KF3CT Assay for Matrix Metallopeptidase 9 (MMP9) Biomarker Activity (AID 2283074); settings: primary human keratinocytes with fibroblasts; actives raise or lower the signal;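 for AC50: MMP9 protein level quantified by ELISA in the co-culture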
Method in brief: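 MMP-9 quantified by ELISA after 24 h chemical treatment of primary human skin keratinocyte/fibroblast co-cultures; gain or loss fitted against DMSO, with parallel SRB staining (0.1% SRB, 560 nm) for overt cytotoxicity.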

[14] = read-out: urokinase plasminogen activator (uPA), PLAU (gene 5328); assay: BSK_KF3CT_uPA: BioMAP Diversity Plus: KF3CT Assay for urokinase plasminogen activator (uPA) Biomarker Activity (AID 2283075); settings: primary human keratinocytes with fibroblasts; actives raise or lower the signal
Method in brief: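 ELISA read-out of uPA 24 h after dosing human skin keratinocytes co-cultured with foreskin fibroblasts. Signal change fitted both ways relative to DMSO; sulforhodamine B on parallel cultures marks overt cytotoxicity.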

[15] = read-out: CD40, CD40 (gene 958); assay: BSK_LPS_CD40: BioMAP Diversity Plus: LPS Assay for CD40 Biomarker Activity (AID 2283076); settings: primary human HUVEC with PBMC; actives raise or lower the signal
Method in brief: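 ELISA readout of CD40 in HUVEC/PBMC co-culture (BSK_LPS system), 24 h post-dosing; bidirectional curve fit, DMSO baseline; parallel SRB total-protein staining for cytotoxicity.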

[16] = read-out: Interleukin-8 (IL8), CXCL8 (gene 3576); assay: BSK_LPS_IL8: BioMAP Diversity Plus: LPS Assay for Interleukin-8 (IL8) Biomarker Activity (AID 2283078); settings: primary human HUVEC with PBMC; actives raise or lower the signal
Method in brief: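 HUVEC + PBMC co-culture, LPS-activated; test chemicals dosed, IL-8 read by ELISA at 24 h. Bidirectional curve fit vs DMSO baseline (gain or loss of signal).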

[17] = BSK_LPS_SRB: Viability Assessment in the BioMAP Diversity Plus: LPS Assay (AID 2283079); settings: primary human HUVEC with PBMC;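 note: total protein by sulforhodamine B absorbance as a cytotoxicity measure; measured one day after compound addition; fitted in both directions against DMSO so loss or gain of signal counts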
Method in brief: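 HUVEC + PBMC co-culture, LPS-stimulated; compound 24 h. 10% TCA fix, 0.1% SRB stain, A560. Bidirectional fit vs DMSO.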

[18] = read-out: Transforming growth factor beta 1 (TGFb1), TGFB1 (gene 7040); assay: BSK_KF3CT_TGFb1: BioMAP Diversity Plus: KF3CT Assay for Transforming growth factor beta 1 (TGFb1) Biomarker Activity (AID 2283072); settings: primary human keratinocytes with fibroblasts; actives raise or lower the signal
Method in brief: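 Read-out: ELISA for TGF-b1 in keratinocyte/foreskin fibroblast human skin co-culture, 24 h after dosing; bidirectional curve fit vs DMSO baseline; gain or loss of signal scored.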

[19] = read-out: Vascular cell adhesion molecule 1 (VCAM1), VCAM1 (gene 7412); assay: BSK_hDFCGF_VCAM1: BioMAP Diversity Plus: hDFCGF Assay for Vascular cell adhesion molecule 1 (VCAM1) Biomarker Activity (AID 2283065); settings: primary human foreskin fibroblasts; actives raise or lower the signal;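 for AC50: VCAM-1 protein level quantified by ELISA after 24 h chemical exposure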
Method in brief: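 ELISA read-out of VCAM-1 on human skin fibroblasts, 24 h post-dose; gain or loss of signal fitted bidirectionally against DMSO baseline.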

[20] = read-out: E-selectin (Homo sapiens) (UniProt P16581); assay: BSK_LPS_Eselectin: BioMAP Diversity Plus: LPS Assay for Eselectin Biomarker Activity (AID 2283077); settings: primary human HUVEC with PBMC; actives raise or lower the signal
Method in brief: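 ELISA readout of E-selectin, 24 h post-dose, HUVEC + PBMC co-culture (LPS system). Gain or loss of signal vs DMSO baseline, bidirectional fit.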

Measured: AC50

E-selectin (Homo sapiens), sequence (P16581 whole entry, looked up): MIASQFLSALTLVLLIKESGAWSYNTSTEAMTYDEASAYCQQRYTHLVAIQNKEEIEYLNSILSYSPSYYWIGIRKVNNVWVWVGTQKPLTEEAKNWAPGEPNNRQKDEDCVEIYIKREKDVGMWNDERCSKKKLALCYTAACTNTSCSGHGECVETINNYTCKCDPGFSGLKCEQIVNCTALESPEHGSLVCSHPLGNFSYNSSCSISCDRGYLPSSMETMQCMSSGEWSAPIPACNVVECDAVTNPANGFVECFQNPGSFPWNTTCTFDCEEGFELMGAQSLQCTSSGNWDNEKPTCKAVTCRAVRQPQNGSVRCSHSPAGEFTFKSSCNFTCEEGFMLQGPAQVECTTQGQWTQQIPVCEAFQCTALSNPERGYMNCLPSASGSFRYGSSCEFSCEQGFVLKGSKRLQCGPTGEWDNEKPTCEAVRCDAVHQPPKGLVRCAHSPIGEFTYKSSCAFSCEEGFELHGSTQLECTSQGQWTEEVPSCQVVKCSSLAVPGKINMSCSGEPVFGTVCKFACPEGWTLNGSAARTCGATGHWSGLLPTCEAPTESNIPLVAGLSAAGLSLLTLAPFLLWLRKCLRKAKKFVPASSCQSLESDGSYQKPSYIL

O=C(O)C(F)(F)C(F)(F)F
not listed: [18] | [19] | [20]
inactive: all other assays above

CCN(CC)c1ccc2c(C)cc(=O)oc2c1
not listed: [3] | [19] | [20]
inactive: all other assays above

CC(CCl)OP(=O)(OC(C)CCl)OC(C)CCl (centres undefined)
active: [6] 15.9 nM
not listed: [19] | [20]
inactive: all other assays above

C=CC/C=C/C/C=C/C/C=C/C
active: [5] 16 nM | [6] 141 nM
not listed: [20]
inactive: all other assays above

OCC(F)(F)C(F)(F)C(F)(F)C(F)(F)C(F)(F)C(F)F
not listed: [3] | [18]
inactive: all other assays above

C=C(C)C(=O)OCC(F)(F)C(F)(F)C(F)(F)C(F)(F)C(F)(F)C(F)(F)C(F)(F)F
inactive: [1] | [2] | [3] | [4] | [5] | [19] | [6] | [7] | [8] | [9] | [10] | [11] | [12] | [13] | [14] | [15] | [20] | [16] | [17]
active: [2] 1.4 µM | [20] 30.6 nM

O=P(O)(O)OCCC(F)(F)C(F)(F)C(F)(F)C(F)(F)C(F)(F)C(F)(F)F
active: [15] 0.823 µM
inactive: [1] | [2] | [4] | [5] | [19] | [6] | [7] | [8] | [9] | [10] | [11] | [12] | [13] | [14] | [15] | [20] | [16] | [17]

O=C(O)C=C(C(F)(F)F)C(F)(F)F
active: [3] 967 nM | [6] 22600 nM | [13] 8.2 µM | [15] 19.6 µM
inactive: [1] | [2] | [3] | [4] | [5] | [6] | [7] | [8] | [9] | [10] | [11] | [12] | [13] | [14] | [15] | [20] | [16] | [17]

FC(F)(I)C(F)(F)C(F)(F)C(F)(F)I
active: [1] 51.1 µM and 47.7 µM and 58.5 µM | [2] 46.3 µM and 52.7 µM and 54 µM | [4] 50.1 µM and 46 µM and 54.4 µM | [5] 56.1 µM and 47.6 µM and 46.9 µM | [19] 50.3 µM and 57.2 µM and 46.4 µM | [6] 45.1 µM and 50.2 µM and 44.9 µM | [7] 45.5 µM and 46.4 µM and 46.6 µM | [8] 52.2 µM and 58.4 µM and 56.6 µM | [9] 52.6 µM and 51.1 µM and 58.7 µM | [10] 53.2 µM and 47.2 µM and 47.7 µM | [11] 54.2 µM and 46.7 µM and 53.1 µM | [12] 50.9 µM and 46.8 µM and 48.7 µM | [13] 52 µM and 51.2 µM and 45.8 µM | [14] 49.5 µM and 45.8 µM and 54 µM
inactive: [15] | [16] | [17]

FC(F)(F)C(F)(F)C(F)(F)C(F)(F)C(F)(F)C(F)(F)CCS
not listed: [18] | [19]
inactive: all other assays above

O=C(O)C(F)(F)C(F)(F)OC(F)(F)F
not listed: [18] | [19]
inactive: all other assays above

From PubChem BioAssay (EPA / NIEHS)
